Measurements published in ChEMBL document CHEMBL3988442, “University of Dundee, Small-Polar-MMV Screening Library” (2021).
For some assays here: Measured potencies and affinities stand elsewhere.

Assays:
Parameters in all cases: scale not given: direction of the effect not stated beside the values
[1] = target: Protein translocase subunit SecA (Escherichia coli (strain K12)) (UniProt P10408); experiment: Assay to Identify E. coli SecA ATPase Inhibitors; format: functional; conditions: 30 µM
[2] = target: T1, Ubiquitin-activating enzyme e1, putative (Leishmania donovani (strain BPK282A1)) (UniProt E9BSI1); experiment: Leishmania donovani Ubiquitin Activating Enzyme (LdE1); format: functional; conditions: 30 µM
T1 sequence (whole entry): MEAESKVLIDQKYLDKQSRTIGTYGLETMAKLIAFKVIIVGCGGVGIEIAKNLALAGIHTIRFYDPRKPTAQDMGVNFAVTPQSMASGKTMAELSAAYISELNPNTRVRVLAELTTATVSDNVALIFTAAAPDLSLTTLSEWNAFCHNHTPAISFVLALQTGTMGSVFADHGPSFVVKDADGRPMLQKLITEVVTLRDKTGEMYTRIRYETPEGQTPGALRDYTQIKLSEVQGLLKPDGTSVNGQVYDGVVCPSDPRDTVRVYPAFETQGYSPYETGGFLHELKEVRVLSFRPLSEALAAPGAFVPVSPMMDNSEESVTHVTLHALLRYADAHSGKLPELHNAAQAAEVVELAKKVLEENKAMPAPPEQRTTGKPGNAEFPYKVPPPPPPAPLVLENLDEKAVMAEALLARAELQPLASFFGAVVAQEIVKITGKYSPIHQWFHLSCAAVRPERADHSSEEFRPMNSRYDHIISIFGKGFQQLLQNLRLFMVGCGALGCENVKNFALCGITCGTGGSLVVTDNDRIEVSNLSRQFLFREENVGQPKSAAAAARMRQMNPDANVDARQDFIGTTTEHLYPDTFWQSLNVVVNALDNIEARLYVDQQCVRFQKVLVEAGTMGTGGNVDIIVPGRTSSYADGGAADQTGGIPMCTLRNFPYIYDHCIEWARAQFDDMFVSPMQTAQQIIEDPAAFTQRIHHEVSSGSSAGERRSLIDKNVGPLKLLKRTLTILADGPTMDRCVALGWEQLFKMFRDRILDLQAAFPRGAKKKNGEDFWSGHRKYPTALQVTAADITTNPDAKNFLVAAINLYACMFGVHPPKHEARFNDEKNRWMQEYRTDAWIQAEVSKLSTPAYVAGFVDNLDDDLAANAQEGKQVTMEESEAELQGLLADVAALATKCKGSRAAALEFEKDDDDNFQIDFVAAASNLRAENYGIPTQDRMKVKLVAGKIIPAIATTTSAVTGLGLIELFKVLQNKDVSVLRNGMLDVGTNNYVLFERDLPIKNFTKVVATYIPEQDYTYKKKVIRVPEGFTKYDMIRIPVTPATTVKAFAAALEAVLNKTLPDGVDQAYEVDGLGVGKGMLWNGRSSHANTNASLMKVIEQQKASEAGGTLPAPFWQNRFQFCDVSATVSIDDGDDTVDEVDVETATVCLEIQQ

[3] = target: AMP-activated protein kinase, AMPK (Homo sapiens) (UniProt P54646+O43741+P54619+Q9UGJ0+Q9Y478+Q13131+Q9UGI9); experiment: AMP-dependent Kinase enzyme assay. An in vitro enzyme assay that detects ADP turnover that is directly proportional to AMPK activity. This uses naive AMPK that is activated during the assay with MK-8722; format: functional; conditions: 30 µM
[4] = target: Sialic acid-binding Ig-like lectin 9 (Homo sapiens) (UniProt Q9Y336); experiment: Hs-Siglec9 ALPHAscreen SOP 20170721; conditions: 10 µM
Sequence of Sialic acid-binding Ig-like lectin 9 (Homo sapiens) (Q9Y336 whole entry): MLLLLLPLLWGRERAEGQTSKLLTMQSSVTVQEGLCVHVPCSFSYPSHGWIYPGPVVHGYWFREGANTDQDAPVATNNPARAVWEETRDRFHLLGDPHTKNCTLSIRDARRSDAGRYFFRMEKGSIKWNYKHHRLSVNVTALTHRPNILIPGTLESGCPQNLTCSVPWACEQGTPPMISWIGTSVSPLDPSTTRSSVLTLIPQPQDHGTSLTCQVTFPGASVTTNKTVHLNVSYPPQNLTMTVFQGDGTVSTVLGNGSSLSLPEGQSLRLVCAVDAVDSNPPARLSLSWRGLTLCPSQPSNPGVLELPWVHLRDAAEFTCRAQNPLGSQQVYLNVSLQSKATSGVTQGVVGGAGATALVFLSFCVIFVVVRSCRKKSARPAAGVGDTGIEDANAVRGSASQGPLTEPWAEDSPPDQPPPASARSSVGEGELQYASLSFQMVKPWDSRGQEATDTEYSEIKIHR

[5] = test system: Trypanosoma cruzi; experiment: Trypanosoma cruzi phosphomannomutase and mannose-1-phosphate guanylyltransferase assay; format: functional; conditions: 10 µM
[6] = target: T2, Arginase-2, mitochondrial (Homo sapiens) (UniProt P78540); experiment: in vitro enzyme assay to detect the production of urea directly proportional to the activity of Arginase II; format: functional; conditions: 33.3 µM; also: in the data most compounds retested in dose-response had high values
T2 sequence (whole entry): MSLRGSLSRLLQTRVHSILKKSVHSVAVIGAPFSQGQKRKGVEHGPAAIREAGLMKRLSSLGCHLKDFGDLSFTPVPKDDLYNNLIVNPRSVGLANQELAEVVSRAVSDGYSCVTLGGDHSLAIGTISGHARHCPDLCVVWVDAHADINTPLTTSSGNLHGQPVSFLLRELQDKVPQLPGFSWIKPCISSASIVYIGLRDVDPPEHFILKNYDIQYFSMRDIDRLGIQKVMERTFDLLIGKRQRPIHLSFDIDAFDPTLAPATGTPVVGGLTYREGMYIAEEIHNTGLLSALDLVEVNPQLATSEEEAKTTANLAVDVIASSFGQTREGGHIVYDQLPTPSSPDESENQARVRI

[7] = target: T3, Proteasome subunit beta (Trypanosoma cruzi) (UniProt O96673); experiment: Trypanosoma cruzi proteasome chymotrypsin-like activity (TcProtChymo) assay.; also: in the data most compounds retested in dose-response had high values; format: functional; conditions: 9.37 µM
T3 sequence (whole entry): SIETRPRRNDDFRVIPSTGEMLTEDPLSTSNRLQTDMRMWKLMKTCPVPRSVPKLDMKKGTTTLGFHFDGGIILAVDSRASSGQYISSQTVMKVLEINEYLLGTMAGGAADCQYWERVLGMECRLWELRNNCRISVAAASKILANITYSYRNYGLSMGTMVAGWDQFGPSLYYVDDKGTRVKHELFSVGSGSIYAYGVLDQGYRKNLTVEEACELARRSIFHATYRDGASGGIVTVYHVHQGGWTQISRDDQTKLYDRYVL

[8] = species: Homo sapiens; experiment: To identify inhibition of the IFN signalling (Jak-Stat) pathway via expression of an eGFP reporter gene under the control of an IFN-stimulated response element (ISRE) containing MxA promoter.; format: functional; conditions: 30 µM
[9] = target: T4, Tyrosyl-tRNA synthetase, putative (Trypanosoma cruzi (strain CL Brener)) (UniProt Q4DSP6); experiment: Trypanosoma cruzi tyrosyl tRNA synthetase (TcYRS) _High Tyrosine SOP; format: functional; conditions: 30 µM; also: in the data most compounds retested in dose-response had high values
T4 sequence (whole entry): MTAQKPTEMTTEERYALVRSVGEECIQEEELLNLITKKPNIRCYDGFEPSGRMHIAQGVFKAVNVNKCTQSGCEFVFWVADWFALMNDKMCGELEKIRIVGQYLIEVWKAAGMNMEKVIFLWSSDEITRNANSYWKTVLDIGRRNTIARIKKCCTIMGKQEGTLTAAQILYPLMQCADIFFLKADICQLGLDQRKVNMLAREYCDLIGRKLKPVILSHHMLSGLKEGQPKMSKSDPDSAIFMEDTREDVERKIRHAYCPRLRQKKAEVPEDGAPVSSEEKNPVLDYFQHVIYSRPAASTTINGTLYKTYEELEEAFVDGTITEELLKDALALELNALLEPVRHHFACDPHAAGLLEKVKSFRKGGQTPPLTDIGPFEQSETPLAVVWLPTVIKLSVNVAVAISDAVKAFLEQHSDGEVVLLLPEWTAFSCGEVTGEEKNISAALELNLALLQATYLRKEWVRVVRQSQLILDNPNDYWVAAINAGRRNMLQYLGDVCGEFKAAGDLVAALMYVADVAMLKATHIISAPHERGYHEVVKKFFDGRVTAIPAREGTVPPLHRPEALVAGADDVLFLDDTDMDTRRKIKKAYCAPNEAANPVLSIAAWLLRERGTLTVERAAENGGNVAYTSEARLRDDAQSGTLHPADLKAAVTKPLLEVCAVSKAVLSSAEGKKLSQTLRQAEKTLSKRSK

[10] = target: T4, Tyrosyl-tRNA synthetase, putative (Trypanosoma cruzi (strain CL Brener)); experiment: Trypanosoma cruzi tyrosyl tRNA synthetase (TcYRS) SOP; format: functional; conditions: 30 µM
[11] = target: Chromo domain-containing protein 1 (Saccharomyces cerevisiae (strain ATCC 204508 / S288c) (Baker's yeast)) (UniProt P32657); experiment: ScCHD-1 Enzyme Inhibition Assay; format: functional; conditions: 30 µM; also: in the data most compounds retested in dose-response had high values
Sequence of Chromo domain-containing protein 1 (Saccharomyces cerevisiae (strain ATCC 204508 / S288c) (Baker's yeast)) (P32657 whole entry, the tested form may be a part): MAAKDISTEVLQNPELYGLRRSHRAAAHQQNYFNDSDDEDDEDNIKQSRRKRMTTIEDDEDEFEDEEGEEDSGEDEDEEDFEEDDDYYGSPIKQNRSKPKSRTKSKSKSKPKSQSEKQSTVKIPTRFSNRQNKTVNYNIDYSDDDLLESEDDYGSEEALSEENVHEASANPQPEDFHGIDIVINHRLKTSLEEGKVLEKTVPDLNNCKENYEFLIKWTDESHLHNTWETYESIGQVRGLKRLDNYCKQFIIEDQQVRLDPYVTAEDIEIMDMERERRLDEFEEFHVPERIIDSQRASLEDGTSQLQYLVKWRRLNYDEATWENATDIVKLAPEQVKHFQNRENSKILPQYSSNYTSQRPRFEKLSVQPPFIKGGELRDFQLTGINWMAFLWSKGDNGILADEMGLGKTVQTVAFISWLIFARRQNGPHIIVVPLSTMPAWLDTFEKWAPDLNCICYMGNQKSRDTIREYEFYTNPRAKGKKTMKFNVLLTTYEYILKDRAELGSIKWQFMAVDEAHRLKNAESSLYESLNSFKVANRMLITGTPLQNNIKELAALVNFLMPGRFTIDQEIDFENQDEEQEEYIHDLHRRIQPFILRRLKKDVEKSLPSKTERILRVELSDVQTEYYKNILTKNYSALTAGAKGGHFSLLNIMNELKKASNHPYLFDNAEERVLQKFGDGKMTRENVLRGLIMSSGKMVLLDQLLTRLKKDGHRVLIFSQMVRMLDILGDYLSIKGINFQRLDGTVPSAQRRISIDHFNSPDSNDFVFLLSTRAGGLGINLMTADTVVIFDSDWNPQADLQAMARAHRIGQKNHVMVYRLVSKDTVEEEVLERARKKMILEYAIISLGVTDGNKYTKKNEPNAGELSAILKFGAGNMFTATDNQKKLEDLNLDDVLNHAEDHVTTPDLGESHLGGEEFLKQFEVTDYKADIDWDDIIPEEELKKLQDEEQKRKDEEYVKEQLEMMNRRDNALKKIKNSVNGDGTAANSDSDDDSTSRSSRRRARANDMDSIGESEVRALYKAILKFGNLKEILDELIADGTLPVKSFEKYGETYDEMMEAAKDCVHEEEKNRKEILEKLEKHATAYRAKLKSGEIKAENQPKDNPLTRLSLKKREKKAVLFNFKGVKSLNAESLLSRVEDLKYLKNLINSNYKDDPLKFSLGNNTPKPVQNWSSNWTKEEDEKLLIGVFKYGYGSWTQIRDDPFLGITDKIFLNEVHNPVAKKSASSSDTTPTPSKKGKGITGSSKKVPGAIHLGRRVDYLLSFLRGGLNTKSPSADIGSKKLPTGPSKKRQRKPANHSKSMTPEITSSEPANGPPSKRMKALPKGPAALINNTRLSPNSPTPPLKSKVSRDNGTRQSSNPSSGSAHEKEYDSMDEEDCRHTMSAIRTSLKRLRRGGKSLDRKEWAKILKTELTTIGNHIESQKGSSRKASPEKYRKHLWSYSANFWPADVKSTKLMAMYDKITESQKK

Sequence of Protein translocase subunit SecA (Escherichia coli (strain K12)) (P10408 whole entry): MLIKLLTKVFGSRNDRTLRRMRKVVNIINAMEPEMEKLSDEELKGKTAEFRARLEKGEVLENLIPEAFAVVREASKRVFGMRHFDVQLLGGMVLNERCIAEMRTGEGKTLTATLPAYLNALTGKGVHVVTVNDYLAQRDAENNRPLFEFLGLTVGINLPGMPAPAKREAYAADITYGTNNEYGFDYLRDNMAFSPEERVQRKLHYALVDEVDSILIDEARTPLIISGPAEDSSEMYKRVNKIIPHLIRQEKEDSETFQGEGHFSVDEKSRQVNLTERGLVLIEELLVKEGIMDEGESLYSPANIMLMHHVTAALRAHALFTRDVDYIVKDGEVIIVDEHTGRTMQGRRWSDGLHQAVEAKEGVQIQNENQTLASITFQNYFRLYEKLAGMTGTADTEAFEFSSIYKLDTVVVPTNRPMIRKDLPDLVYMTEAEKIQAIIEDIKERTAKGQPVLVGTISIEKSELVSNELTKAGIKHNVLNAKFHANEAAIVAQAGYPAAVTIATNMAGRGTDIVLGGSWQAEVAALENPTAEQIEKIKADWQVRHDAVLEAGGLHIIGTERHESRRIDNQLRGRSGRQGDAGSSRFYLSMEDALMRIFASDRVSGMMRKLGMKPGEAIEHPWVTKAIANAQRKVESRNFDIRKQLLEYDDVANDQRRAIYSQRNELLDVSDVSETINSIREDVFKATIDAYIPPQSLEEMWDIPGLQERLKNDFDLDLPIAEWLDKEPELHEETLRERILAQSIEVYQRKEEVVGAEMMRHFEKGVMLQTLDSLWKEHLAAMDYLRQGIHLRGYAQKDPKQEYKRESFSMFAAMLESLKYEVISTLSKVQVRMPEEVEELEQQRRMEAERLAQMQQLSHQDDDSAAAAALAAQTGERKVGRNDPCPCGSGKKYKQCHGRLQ

| Compound | Percent Effect [1] [%] | Percent Effect [2] [%] | Percent Effect [3] [%] | Percent Effect [4] [%] | Percent Effect [5] [%] | Percent Effect [6] [%] | Percent Effect [7] [%] | Percent Effect [8] [%] | Percent Effect [9] [%] | Percent Effect [10] [%] | Percent Effect [11] [%] |
| --- | --- | --- | --- | --- | --- | --- | --- | --- | --- | --- | --- |
| O=C(c1ccccc1N1CCOCC1)N1CCCC(n2cccn2)C1 (centres undefined) | -5.13 | 2.7 | -10.8 | 3.15 | -1.98 | -0.802 | 3.06 | 12.4 | 5.42 | 13.6 | -3.66 |
| Cc1nc(C2CCCN2CC(=O)N2CCCc3ccccc32)no1 (centres undefined) | -2.99 | -13.2 | -3.99 | 5.27 | 6.77 | 3.45 | 0 | 6.64 | 4.41 | 4.88 | -4.73 |
| O=C(NCc1ccccn1)N(Cc1ccc(F)cc1F)C1CC1 | -3.99 | 12.7 | 3.15 | 9.47 | -0.0944 | -1.52 | 5 | 12 | 5.42 | 13.9 | -5.13 |
| CN(C)C(=O)N1CCc2c(nnn2C)C1COCc1ccccc1 (centres undefined) | -4.49 | 21.3 | -8.1 | -0.726 | 5.21 | -42.1 | 13.7 | -0.202 | 7.29 | 27.5 | -6.92 |
